Assay [1] can be described thus: qHTS to identify inhibitors of the type 1 interferon - major histocompatibility complex class I in skeletal muscle: primary screen against the NCATS LOPAC collection (AID 1347405).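 Further: lytic HiBiT luminescence reporting HLA-B protein level.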 Further: potency means the concentration at half of the fitted maximal effect. In a few lines:
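CRISPR-engineered immortalized human myoblasts (C25cl48) with HiBiT fused to endogenous HLA-B*08:01, stimulated with 4 ng/ml IFN-beta. LOPAC compounds tested as a 7-point 1:4.3 titration (top 46 uM final), 24 h at 37 C; lytic HiBiT luminescence read.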
(qHTS replaces the single test concentration by a dilution series.)

The nature of assay [2]: qHTS for inhibitors of adenylyl cyclases using a fission yeast platform: a pilot screen against the NCATS LOPAC library (AID 1347410). In a few lines: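 Growth medium went into the plates first, then compounds were pinned (final up to 57 µM), then CHP2027 yeast were added. Plates were incubated overnight (18 h) at 30C in the dark, and GFP was measured by laser scanning cytometry.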

Assay [3] is described as follows: Validation qHTS assay for inhibitors of Activation Induced Cytidine Deaminase (AID): UDG Counterscreen signal (AID 1347427). Summed up: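 Counterscreen read of UDG activity (2 U/mL, 4/3x) in the FRET deamination format with AID (1 uM, 4/3x), DJC20/DJC23 substrates (250 nM, 4x), 4 h at room temperature. NaOH stop, fluorescence at 560 ex/665 em.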
Assay [4] can be described thus: qHTS to identify inhibitors of the type 1 interferon - major histocompatibility complex class I in skeletal muscle: primary screen against the NCATS Mechanism Interrogation Plate v5.0 (MIPE) Libary (AID 1347411). Further: nearly all actives have a fitted effect of over 65% in size. In a few lines: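 Immortalized human myoblasts (C25cl48) with HiBit knocked into endogenous HLA-B*08:01 were stimulated with 4 ng/ml IFN-beta and given compounds in 11-point 1:3 titration from 46 uM. After 24 h at 37 C, lytic HiBiT luminescence was read.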

Results filed as inconclusive are left out. A call without a number means that no potency is given here. Calls of active or inactive are those of the source. The call rests on the fitted dose curve; in most records, active means well fitted curve in the direction sought with a large enough effect; inconclusive means small, poorly fitted or top-dose-only effect, or another doubt; inactive means no such curve, though single readings can be large; an effect the other way counts as inactive or inconclusive.

Consider `CC(/C=C/c1cccc(Oc2ccc(F)cc2)c1)N(O)C(N)=O` (stereo unspecified), for which the Potency entry in assay [1] and in assay [3] was “inactive” in each case. Moreover, the compound was classed as inactive in assay [2].
As to `C=CCn1c(=O)c2c(nc(-c3ccc(S(=O)(=O)O)cc3)n2C)n(C)c1=O`, the Potency result in assay [1] and in assay [3] was “inactive” each time.
In the case of `NC/C=C\C(=O)O`, the Potency result in assay [1] and in assay [3] was “inactive” throughout.
Take `COc1ccc(NC(=O)c2ccc(-c3ccc(-c4noc(C)n4)cc3C)cc2)cc1N1CCN(C)CC1`: the Potency in assay [1] was 25.1 µM (active). In addition, in assay [3], the Potency entry was “inactive”.
Turning to `CN(C)C(=O)/N=N/C(=O)N(C)C`, the Potency entry in assay [1] and in assay [3] was “inactive” each time.
For `CC1=C(/C=C/C(C)=C/C=C/C(C)=C\C(=O)O)C(C)(C)CCC1`, the Potency entry in assay [1] and in assay [3] was “inactive” throughout. Also, the compound was called inactive in assay [4].
For the compound `Cc1cc(Cn2cnc3c2C[C@@H](C(=O)O)N(C(=O)C(c2ccccc2)c2ccccc2)C3)ccc1N`, the outcome in assay [2] was inactive.
Regarding `Nn1nnc2ccccc21`, the Potency result in assay [1] and in assay [3] was “inactive” throughout. Moreover, in assay [2], the compound was called inactive.
Take `NC(C(=O)N[C@@H]1C(=O)N2C(C(=O)O)=C(Cl)CS[C@H]12)c1ccccc1` (stereo partly specified): the Potency entry in assay [1] and in assay [3] was “inactive” each time.
As for `CC(N)=O`, the Potency result in assay [1] and in assay [3] was “inactive” throughout.
With `N[C@@H](CCCC(=O)O)C(=O)O`, the Potency entry in assay [1] and in assay [3] was “inactive” in each case. For the same compound, the compound was called inactive in assay [2].
Turning to `CC(N)(Cc1ccc(O)cc1)C(=O)O` (stereo unspecified), the Potency entry in assay [1] and in assay [3] was “inactive” in each case. Moreover, the outcome in assay [2] was inactive.
With `c1ccc(C(NCCNC(c2ccccc2)c2ccccc2)c2ccccc2)cc1`, the Potency result in assay [1] and in assay [3] was “inactive” throughout.
Take `CCCn1c(=O)c2[nH]c(C3CCCC3)nc2n(CCC)c1=O`: the Potency result in assay [1] and in assay [3] was “inactive” each time.
Consider `CCCc1c(-c2ccc(O)cc2)nn(-c2ccc(O)cc2)c1-c1ccc(O)cc1`, for which the Potency result in assay [1] and in assay [3] was “inactive” each time.
With `CC1C(=O)N(C)C(=O)c2nc[nH]c21` (stereo unspecified), the Potency entry in assay [1] and in assay [3] was “inactive” throughout.
Turning to `NC(N)=NC(N)=Nc1ccccc1`, the Potency entry in assay [1] and in assay [3] was “inactive” in each case.
On to `Nc1ccc(CCNc2ncnc3c2ncn3C2OC(CO)C(O)C2O)cc1` (stereo unspecified), for which the compound was classed as inactive in assay [2].
`NCCS(=O)O`: the Potency result in assay [1] and in assay [3] was “inactive” throughout.
Turning to `O=c1ccn([C@@H]2O[C@H](COP(=O)(O)OP(=O)(O)O)[C@@H](O)[C@H]2O)c(=O)[nH]1`, the Potency result in assay [1] and in assay [3] was “inactive” each time.
Take `OC[C@H]1O[C@@H](n2cnc3cncnc32)[C@H](O)[C@@H]1O`: the result in assay [2] was inactive.
For `CCC1(O)CC2CN(CCc3c([nH]c4ccccc34)[C@@](C(=O)OC)(c3cc4c(cc3OC)N(C=O)C3[C@]45CCN4CC=C[C@@](CC)([C@@H](OC(C)=O)[C@]3(O)C(=O)OC)[C@H]45)C2)C1` (stereo partly specified), the compound was called inactive in assay [2].
For `[N-]=[N+]=Nc1ccc(C(=O)CSC[C@H](NC(=O)CC[C@H](N)C(=O)O)C(=O)NCC(=O)O)cc1`, the Potency result in assay [1] and in assay [3] was “inactive” each time. For the same compound, the call in assay [2] was inactive.
Take `CNCCNS(=O)(=O)c1cccc2cnccc12`: the compound was called inactive in assay [2]. In addition, the Potency result in assay [3] was “inactive”.
For the compound `C=CCN1CCc2cc(O)c(O)cc2C(c2ccccc2)C1` (stereo unspecified), in assay [2], the call was inactive. In addition, in assay [3], the Potency entry is “inactive”.
Regarding `O=C1Cc2c([nH]c3ccc(Br)cc23)-c2ccccc2N1`, the call in assay [2] was inactive. Besides, the Potency entry in assay [3] is “inactive”.
As for `Cn1c(=O)c2[nH]c(C3CCCC3)nc2n(C)c1=O`, the compound was called inactive in assay [2]. Also, in assay [3], the Potency entry is “inactive”.
Consider `[Li+]`, for which the compound was classed as inactive in assay [2]. Moreover, the Potency result in assay [3] was “inactive”.
For `O=c1[nH]c(=S)[nH]c(-c2ccccc2)c1Cc1c(O)ccc2ccccc12`, the outcome in assay [2] was inactive. Further, the Potency entry in assay [3] is “inactive”.
On to `N#C/C(=C\c1ccc(O)c(O)c1)C(=O)NCCc1ccccc1`, for which the outcome in assay [2] was inactive. Further, the Potency entry in assay [3] was “inactive”.
As to `CC#CCOC(=O)c1c(C)nc2sc3c(c2c1N)CCC(O)C3` (stereo unspecified), in assay [2], the call was inactive. For the same compound, in assay [3], the Potency entry was “inactive”.
Take `CC(C)NC[C@H](O)COc1ccc(CC(N)=O)cc1`: in assay [2], the compound was classed as inactive. In assay [3], the Potency result was “inactive”.
Consider `COc1cc(/C=C(\C#N)C(=O)Nc2nnc(C(F)(F)F)s2)ccc1OCc1ccc(C(F)(F)F)cc1C(F)(F)F`, for which the outcome in assay [2] and in assay [4] was inactive. Also, the Potency entry in assay [3] is “inactive”.
With `N[C@@H](Cc1ccc(F)cc1)C(=O)O`, the call in assay [2] was inactive. In addition, in assay [3], the Potency result was “inactive”.

The values are drawn from PubChem BioAssay (NCATS).
